54 compounds from PubChem BioAssay AID651616 (The Scripps Research Institute Molecular Screening Center, 2012) can be followed below.

The campaign covered roughly 5,600 compounds. About 4,400 (79%) were called active. The set was probably picked from earlier hits. A selection follows. Unmarked numbers belong to inactive results. Rule as the data show it: active = inhibition above about 27%; inactive = the rest.

Fructose-bisphosphate aldolase (Mycobacterium tuberculosis (strain ATCC 25618 / H37Rv)), sequence (P9WQA3 whole entry, looked up): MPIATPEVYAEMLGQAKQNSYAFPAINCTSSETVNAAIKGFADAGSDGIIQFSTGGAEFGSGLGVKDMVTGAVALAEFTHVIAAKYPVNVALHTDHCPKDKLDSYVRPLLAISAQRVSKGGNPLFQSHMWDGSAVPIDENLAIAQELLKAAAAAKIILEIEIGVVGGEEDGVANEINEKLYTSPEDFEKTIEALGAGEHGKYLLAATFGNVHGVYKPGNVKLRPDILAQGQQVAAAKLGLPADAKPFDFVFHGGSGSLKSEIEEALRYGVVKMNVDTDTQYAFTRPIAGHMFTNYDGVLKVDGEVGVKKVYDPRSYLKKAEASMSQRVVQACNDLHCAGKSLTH

This assay concerns the target Fructose-bisphosphate aldolase (Mycobacterium tuberculosis (strain ATCC 25618 / H37Rv)) (UniProt P9WQA3). The assay can be described thus: M. tuberculosis aldolase blockers, biochemical, fluorescence, strain H37Rv, confirmation (AID 651616).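 Also: 0% = vehicle wells and 100% = reference inhibitor wells.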 The note with it: purified M. tuberculosis FBA, fluorescence read-out, at 1 µM, active compounds read high.
Consider `CN(C(=O)COc1ccccc1)c1nnc(-c2ccncc2)s1`, for which the inhibition was 830% [above what the read-out allows, likely interference] (active).

Take `CC(=O)N1CCN(C(=O)c2cc(-c3ccc(Cl)s3)nc3ccccc23)CC1`: the inhibition was 12.6%.

As to `CC(Nc1nc(N2CCOCC2)nc2ccccc12)c1ccccc1` (centres undefined), the inhibition is 56.5% (active).

Turning to `O=C1NC(c2cccc(Cl)c2)Nc2ccccc21` (centres undefined), the inhibition was 102% (active).

Consider `CCCc1cc(=O)n2[nH]c(C)c(-c3ccc(Cl)cc3)c2n1`, for which the inhibition is 123% (active).

In the case of `c1ccc2c(NC3C4CC5CC(C4)CC3C5)nc(N3CCOCC3)nc2c1` (centres undefined), the inhibition is 134% (active).

As to `O=C(O)c1cccnc1Sc1ncnc2sc3c(c12)CCC3`, the inhibition is 59.7% (active).

In the case of `COC(=O)CSc1nc(C)c2ccc(OC)cc2n1`, the inhibition was -3.91%.

Turning to `CCc1cc(=O)oc2cc(C)cc(OCC(=O)N3CCC[C@@H]3C(=O)O)c12`, the inhibition is 83.3% (active).

In the case of `CCOC(=O)Cc1c(C)nc2c(C#N)c(C)nn2c1C`, the inhibition was 63.7% (active).

For `O=C(Nc1cccc2ccccc12)N1CCN(Cc2ccc3c(c2)OCO3)CC1`, the inhibition is 72.6% (active).

For the compound `Cc1ccc2nc(-c3ccco3)c(Cc3cccc(Cl)c3)n2c1`, the inhibition was 94.1% (active).

Take `Cc1nc2ccc(NC(=O)N3CCC(c4ccccc4)C3)cc2nc1C` (centres undefined): the inhibition is 98.1% (active).

As for `COCCCn1c(CCC(=O)O)ccc1-c1ccc(F)cc1`, the inhibition is 46% (active).

Regarding `O=C(NCc1ccccc1)c1onc(CSc2nc3ccccc3[nH]2)c1C(=O)NCc1ccccc1`, the inhibition is 74.2% (active).

As for `CCN(CC)CCCNC(=O)c1cc2c(=O)[nH]c3ccc(C)cc3c2s1`, the inhibition is 137% (active).

For the compound `Cc1nn(-c2ccccc2)nc1C(=O)OCC(=O)N1CCCCC1C` (centres undefined), the inhibition is -2.48%.

On to `CCOC(=O)c1c(-c2ccccc2)oc2ccc(OCC(=O)NN)cc12`, for which the inhibition was 108% (active).

Consider `CCOC(=O)c1[nH]c2ccc(OC)cc2c1NC(=O)N1CCOCC1`, for which the inhibition is 130% (active).

Take `Cc1nc2c(-c3ccccc3)c(C)[nH]n2c(=O)c1Cl`: the inhibition is 105% (active).

Take `OC[C@@H]1CN(Cc2cccs2)C[C@H](n2cnc3c(Nc4ccccc4)ncnc32)O1`: the inhibition is 90.6% (active).

Take `O=C(NCCN1CCN(Cc2ccccc2)CC1)c1cc2c(=O)[nH]c3ccccc3c2s1`: the inhibition was 133% (active).

Consider `COc1cc(/C=C/c2ccc(/C=C/c3cc(OC)c(OC)c(OC)c3)cc2)cc(OC)c1OC`, for which the inhibition was 27.4% (active).

On to `CCCCC(NS(=O)(=O)c1ccc(C)cc1)C(=O)Oc1ccc2c3c(c(=O)oc2c1)CCC3` (centres undefined), for which the inhibition was 81.2% (active).

On to `CCOC(=O)N1CCN(C(=O)c2cc3c(ccc4ccccc43)oc2=O)CC1`, for which the inhibition is 4.05%.

Regarding `O=C(c1cc(-c2ccco2)nc2ccccc12)N(Cc1nnc(-c2ccc(Cl)cc2)o1)C1CC1`, the inhibition is 120% (active).

Consider `Cc1ccc(C2Nc3ccccc3C(=O)N2CCN2CCNC2=O)cc1` (centres undefined), for which the inhibition is -6.16%.

As for `CC(C)C1Nc2c(C(=O)O)cccc2C(Nc2ccccc2C(=O)O)C1(C)C` (centres undefined), the inhibition was 95.8% (active).

In the case of `CN1c2ccc(C=O)c3c(C=O)ccc(c23)N(C)C1(C)C`, the inhibition is 21.7%.

For `COc1ccccc1C(=O)Nc1ccc(OCC(=O)N2CCCCC2)cc1`, the inhibition was 183% (active).

`Cc1cccc2c1-c1sc(C(=O)NCCCN3CCc4ccccc4C3)cc1CO2`: the inhibition is 0.47%.

Take `CCCS(=O)(=O)Nc1c(C(=O)O)[nH]c2ccccc12`: the inhibition is 54.9% (active).

Take `CCOC(=O)CSc1nc2c(c(=O)n(Cc3ccccc3Cl)c(=O)n2C)n1C`: the inhibition is 48.6% (active).

Take `COc1ccc(C2NC(=O)c3ccccc3N2)cc1` (centres undefined): the inhibition was 146% (active).

For the compound `CN(C)c1ccc(/C=N/NC(=O)C(O)c2ccc(Br)cc2)cc1` (centres undefined), the inhibition was 72.9% (active).

Turning to `COc1ccc2oc(=O)c(C(=O)N3CCCC3)cc2c1`, the inhibition was 113% (active).

As for `COC(=O)c1c(C)c(C)nc(N)c1C#N`, the inhibition is 56.3% (active).

As to `Cn1nc(-c2ccc(Cl)cc2)c2cc(C(=O)NCc3ccco3)sc21`, the inhibition was 47.8% (active).

As to `COc1ccccc1NC(=O)COc1ccc(C(=O)OCC(=O)N(C(C)C)C(C)C)cc1OC`, the inhibition is 0.36%.

In the case of `CCSc1nnc(-c2cc3c(s2)-c2ccccc2CC3)o1`, the inhibition was 76.8% (active).

With `COc1ccc(C2C3=C(CCCC3=O)N(CC(=O)O)C3=C2C(=O)CCC3)cc1`, the inhibition was 128% (active).

As to `COC(=O)c1c(-c2ccsc2)oc2ccc(-c3cc(OC)c(OC)c(OC)c3)cc12`, the inhibition is 2.75%.

With `COc1cccc2sc3cc(NCC[C@@H]4CCCN4C)ccc3c(=O)c12`, the inhibition is 77.9% (active).

For `COc1cccc(NC(=O)CN(C)C(=O)/C=C/c2cc(OC)ccc2OC)c1`, the inhibition is 105% (active).

Turning to `COc1ccc2sc(-c3ccc(N(C)C)cc3)c(-c3ccc4cc[nH]c4c3)c2c1`, the inhibition was 59.8% (active).

Turning to `COc1ccc(-c2cc(C(=O)Nc3ccccc3O)c3ccccc3n2)cc1`, the inhibition was 133% (active).

As to `COc1cc(OC)cc(C(=O)Nc2ccc(-c3nc4ccccc4o3)c(O)c2)c1`, the inhibition was 148% (active).

As to `Cc1cc(C)c2c(NC(=O)C3CC3)nn(C)c2n1`, the inhibition is 87.2% (active).

On to `CC12CCC(C(=O)N3CCN(c4ncccn4)CC3)(c3nc4ccccc4nc31)C2(C)C` (centres undefined), for which the inhibition was 195% (active).

Regarding `Cc1c(CCC(=O)O)c(=O)oc2cc(OCc3ccc(Br)cc3)ccc12`, the inhibition was 4.1%.

As for `COc1ccc(-c2ccc(C(=O)NC(C)C)c3occc23)c(C)c1`, the inhibition was 112% (active).

As to `CN(CCOc1ccccc1)C(=O)c1cc(-c2ccco2)nc2ccccc12`, the inhibition is 5.04%.

Regarding `COCCCn1c(C(=O)NC2CCCCC2)cc2c(=O)n3cccc(C)c3nc21`, the inhibition was 66.3% (active).

Take `Cc1ccn2c(c1)nc(=O)c1cc(S(=O)(=O)N3CCC(C)CC3)ccc12`: the inhibition was 5.35%.

The inhibition is the change of the read-out against control, counted positive when it falls.
